# TDP1 cell noCPT: qHTS for Inhibitors of human tyrosyl-DNA phosphodiesterase 1 (TDP1): qHTS in cells in absence of CPT | DT40 Tdp1-/- hTDP1 cells, no CPT, ATP luminescence, 48 h | Potency, µM (top dose mostly 46.2 µM), without a hit: at the highest dose activity change, negative = growth inhibition, usual class: inhibitors | 15% of 420,000 active | AID 686978, 2013; also: nearly all actives have a fitted effect of over 55% in size
#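 A cellular qHTS used chicken DT40 cells lacking endogenous Tdp1 but carrying stably transfected human TDP1. Compounds were applied without camptothecin, and cell growth kinetics were judged by ATP-dependent luminescence after ≥48 hr.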
# ELG1 repair inh: qHTS screen for small molecules that inhibit ELG1-dependent DNA repair in human embryonic kidney (HEK293T) cells expressing luciferase-tagged ELG1; HEK293T ELG1-luciferase reporter, luminescence, 16 h; DNA damage induced by 5-fluorouridine; Potency, µM (series often up to 46.1 µM), for the others: at the highest dose activity change, negative = inhibition, most hits filed as inhibitors; 2.3% of 330,000 active; also: nearly all actives have a fitted effect of over 55% in size
#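 Overnight (16 hr) co-exposure of 2,000 cells/well to 5-fluorouridine and compound at 37 °C preceded detection. Luciferase was quantified via ONE-Glo luminescence; loss of signal denotes inhibition.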
# VP16 counter: VP16 counterscreen qHTS for inhibitors of ROR gamma transcriptional activity. Potency, µM (doses to about 53.6 µM), for the others: at the top dose activity, negative = inhibition, actives largely listed as inhibitors. AID 2546, 2010. 3.5% of 310,000 active. Drosophila S2 Gal4-VP16 UAS-luciferase, luminescence, 20 h;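 also: Gal4-VP16 expression switched on by copper sulfate through the metallothionein promoter; nearly all actives have a fitted effect of over 50% in size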
# DT40 TDP1 CPT: qHTS for Inhibitors of human tyrosyl-DNA phosphodiesterase 1 (TDP1): qHTS in cells in presence of CPT; chicken DT40 Tdp1-/-;hTDP1 cells + 20 nM CPT, ATP luminescence, 48 h; Potency, µM (doses to about 46.2 µM), for the others: at the top dose activity change, negative = growth inhibition, most hits filed as inhibitors; 12% of 420,000 active; AID 686979, 2013; also: nearly all actives have a fitted effect of over 55% in size
#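 Chicken DT40 Tdp1-/- cells stably complemented with human TDP1 were seeded at 400 cells/well in medium containing 20 nM camptothecin, exposed to pin-transferred compounds, and grown at 37 °C for at least 48 hr. Viability was read as ATP luminescence.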
# ALOX12 inh: Primary qHTS assay for inhibitors of human arachidonate 12S-lipoxygenase (ALOX12): Round 2 | Polyunsaturated fatty acid lipoxygenase ALOX12 (Homo sapiens), P18054 | purified 12hLO, xylenol orange hydroperoxide absorbance | Potency, µM (highest dose often 108 µM), for inactives: at the highest dose activity change, negative = inhibition, usual class: inhibitors | 1.1% of 580,000 active
#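 Purified human 12hLO (150 nM final) in 25 mM Hepes, 0.01% Triton X-100, pH 7.0 was preincubated 15 min at room temperature with compound. Then 40 uM arachidonic acid was added, 30 min. Hydroperoxide was read by Fe-XO absorbance ratio 573/405 nm.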
# RORgamma inh: qHTS for inhibitors of ROR gamma transcriptional activity | Nuclear receptor ROR-gamma (Mus musculus), P51450 | Drosophila S2 Gal4-RORgamma UAS-luciferase reporter, 20 h | Potency, µM (titrated, usually from 53.6 µM), for the others: top-dose activity change, negative = inhibition, usual class: inhibitors | 5.4% of 310,000 active | AID 2551, 2010; also: nearly all actives have a fitted effect of over 60% in size
# Target sequence (P51450 whole entry, looked up, the tested form may be a part): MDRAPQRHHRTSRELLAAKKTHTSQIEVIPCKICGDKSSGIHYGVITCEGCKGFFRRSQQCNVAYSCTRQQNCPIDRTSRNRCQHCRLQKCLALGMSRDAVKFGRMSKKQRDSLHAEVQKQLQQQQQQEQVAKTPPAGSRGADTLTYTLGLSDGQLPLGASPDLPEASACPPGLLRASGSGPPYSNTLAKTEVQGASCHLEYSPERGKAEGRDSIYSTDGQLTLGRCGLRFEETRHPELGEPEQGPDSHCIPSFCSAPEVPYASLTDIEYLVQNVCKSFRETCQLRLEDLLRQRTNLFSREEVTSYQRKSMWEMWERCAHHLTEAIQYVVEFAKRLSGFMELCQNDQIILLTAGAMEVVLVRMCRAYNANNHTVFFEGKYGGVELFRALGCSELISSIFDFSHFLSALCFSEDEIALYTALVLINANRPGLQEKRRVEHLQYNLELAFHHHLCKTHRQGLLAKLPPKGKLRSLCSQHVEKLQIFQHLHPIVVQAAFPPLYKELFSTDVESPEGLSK
#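 Luminescence from a UAS-regulated Photinus luciferase reporter in stably transfected Drosophila Schneider cells is measured; decreased signal marks ROR gamma inhibition. Fusion expression is induced by 700 uM copper sulfate for 20 hr.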
# * marks the source's active call; other numbers are inactive results; ? = inconclusive; · = not tested or not shown; [ ] = another dose, or the depositor's remark. A selection: hits, their analogues and other compounds. The true share with any hit is near 15%. Calls follow the shape of the dose curve; as a rule, active = well fitted curve in the direction sought with a large enough effect; inconclusive = small, poorly fitted or top-dose-only effect, or another doubt; inactive = no such curve, though single readings can be large; an effect the other way counts as inactive or inconclusive. % is scaled to controls: 0 for no effect and ±100 for the full control effect; potency is read from the fitted curve at half-maximal effect.
SMILES,TDP1 cell noCPT,ELG1 repair inh,VP16 counter,DT40 TDP1 CPT,ALOX12 inh,RORgamma inh
CCn1ccc(C(=O)N2C[C@@H](COC)[C@H](c3nc(C4CC4)no3)C2)n1,·,·,·,·,19%,·
Cc1cccc(OCCn2nc(C(=O)O)c3ccccc3c2=O)c1,-28%,?,5%,-18%,-4%,3%
CCNC(=S)Nc1ccccc1-c1ccccc1,-13%,-1%,11µM*,0%,5%,8.9µM*
CCCN(C)c1nccnc1OC1CCN(C(=O)C(CC)CC)C1 (stereo not drawn),·,·,·,·,27%,·
Cc1c(-c2nsc(NC(=O)c3cccc(F)c3)n2)nnn1-c1ccccc1C(F)(F)F,·,·,·,·,0%,·
CCS(=O)(=O)Nc1ccc(C2(C(=O)NC3CCCC3)CCC2)cc1,·,·,·,·,38%,·
CCOc1ccc(C(=O)/C=C/c2cc(OC)c(OC)c(OC)c2)cc1,8.2µM*,?,0%,10µM*,-3%,?
CN(C)CC(C#N)C(O)c1ccccc1 (stereo not drawn),·,·,·,·,-19%,·
CCOC(=O)C1=C[C@@H](C(C)(C)C)N(S(=O)(=O)c2ccc([N+](=O)[O-])cc2)[C@H]1c1ccccc1,?,·,·,?,1%,·
CCNC(=S)N(CCc1c(C)[nH]c2ccc(F)cc12)Cc1cccnc1,26µM*,-26%,9%,?,0%,20%
Cc1ccc(-c2nnc3ccc(SCC(=O)c4ccccc4)nn23)cc1,14µM*,·,·,?,·,·
Cc1ccc(NC(=O)c2nc[nH]c2C(=O)N[C@H](C)c2ccccc2)cc1,?,-19%,·,23µM*,?,·
COC1C(=O)N(CC2CC2)C12CCN(C(=O)COc1ccc(F)cc1)CC2 (stereo not drawn),·,·,·,·,9%,·
COc1ccc(C)cc1NC(=O)CN1CCCN(S(=O)(=O)c2ccc(Br)cc2)CC1,9.2µM*,0%,-1%,?,-5%,11%
Cc1nnc(SCc2nc3ccccc3o2)n1-c1ccccc1,·,·,·,·,14%,·
COc1cccc(CNc2nc(NC(C)C)nc3ccsc23)c1,?,·,·,23µM*,?,·
COc1cccc(S(=O)(=O)Nc2ccc3c(c2)C(=O)N(C)C[C@H](OC)[C@H](C)CN(Cc2ccccc2F)[C@@H](C)CO3)c1,8.2µM*,·,·,9.2µM*,?,·
CCNC(=O)N(C1CC1)C1CCOC2(CCN(C(=O)Cc3cccc(C)c3)CC2)C1 (stereo not drawn),·,·,·,·,-5%,·
Cc1cc2c(cc1C)CSC(c1cc(Cl)ccc1O)SC2,·,·,·,·,13µM*,·
N#CC1=C(N)NC(=S)C(C(N)=O)C1c1ccc([N+](=O)[O-])cc1 (stereo not drawn),-6%,9%,13µM*,5%,45µM*,?
Cc1ccc(CNC(=O)c2cn(C3CCCCC3)c(=O)c3c2c2ccccc2n3C)o1,16µM*,?,19%,12µM*,-5%,2%
CC1=C[C@@H](CNC(=O)[C@@H]2CCCC[C@@H]2C(=O)O)[C@H](C(C)C)C[C@H]1Cc1nc2ccccc2[nH]1,·,·,·,·,48%,·
Cc1c(C)n(C)c2ccc(C(=O)Nc3cccc4ccccc34)cc12,?,-24%,-11%,26µM*,0%,-6%
CCCN(CC1CCOC1)C(=O)Nc1ccc2c(c1)OCCO2 (stereo not drawn),·,·,·,·,38%,·
COc1cccc(N=c2oc3ccccc3cc2-c2nc3ccccc3[nH]2)c1,23µM*,?,?,23µM*,?,7.9µM*
SMILES,TDP1 cell noCPT,ELG1 repair inh,VP16 counter,DT40 TDP1 CPT,ALOX12 inh,RORgamma inh
COc1cccc(C(=O)Nc2ccc3nc(SCC(=O)N4CCc5ccccc54)sc3c2)c1,4.6µM*,·,·,3.3µM*,-5%,·
COc1ccc(C(=O)N2CCN(C3CCN(C)C3=O)CC2)cc1 (stereo not drawn),·,·,·,·,10%,·
Cn1c(=O)cc(SCC(=O)NCc2ccc(F)cc2)c2cc(Cl)ccc21,13µM*,·,·,7.3µM*,-21%,·
Cc1nn(CC(=O)NCc2ccc(C(=O)O)cc2)c(C)c1[N+](=O)[O-],-6%,6%,1%,-11%,-1%,11%
Cc1ccc2c(COC(=O)c3cc(S(=O)(=O)N(C)C)ccc3NCCO)cc(=O)oc2c1,·,·,·,·,-14%,·
CCc1cccc2c(C(O)c3c[nH]c4ccccc34)c[nH]c12 (stereo not drawn),11µM*,·,·,4.5µM*,·,·
COCCCN=C1NN=C(c2cc(C)n(-c3ccccc3)c2C)CS1,16µM*,?,-4%,?,-13%,-5%
CCc1ccc(-c2cc(C)no2)cc1S(=O)(=O)N1CCN(C(=O)c2ccco2)CC1,21µM*,?,-4%,0%,-4%,8%
Cc1ccc(-c2nnc(Nc3ccc(Br)cc3)c3ccccc23)cc1S(=O)(=O)N1CCN(C)CC1,18µM*,·,·,12µM*,-26%,·
CCOc1ccc(C(O)(c2ccccc2OC)C(CN2CCCC2)c2ccccc2)cc1 (stereo not drawn),8.2µM*,-13%,-3%,12µM*,-29%,-6%
COc1cccc2c1C(=O)c1c(O)c3c(c(O)c1C2=O)C[C@@](O)(C(=O)CO)C[C@@H]3O[C@@H]1C[C@H](N)[C@H](O)[C@H](C)O1,·,·,7.9µM*,·,0%,11µM*
O=C(Nc1ccccc1Cl)c1cc(S(=O)(=O)N2CCC3(CC2)OCCO3)ccc1F,?,·,·,?,0%,·
CCOC(=O)c1cc(-c2ccc(C)cc2)n(CC(=O)Nc2ccc(OC)cc2OC)c1C,?,·,·,23µM*,-3%,·
Nc1ccc(C(=O)N2N=C(c3ccc(F)cc3)CC2(O)C(F)(F)F)cc1 (stereo not drawn),9%,-27%,-23%,-7%,0%,?
Nc1ccc(Nc2ccc([N+](=O)[O-])cc2[N+](=O)[O-])cc1,-22%,-1%,-8%,?,-25%,23%
CC(O)c1nc2ccccc2[nH]1 (stereo not drawn),-2%,·,·,-2%,·,·

# Bioassay records deposited in PubChem BioAssay by National Center for Advancing Translational Sciences (NCATS).
